Measurements reported in ChEMBL document CHEMBL3988442, “University of Dundee, Small-Polar-MMV Screening Library” (2021).
For some of these results: Results with a measured potency or affinity are listed apart.

What was measured:
Design in all cases: scale not given: direction of the effect not stated beside the values
[1] = molecular target: Protein translocase subunit SecA (Escherichia coli (strain K12)) (UniProt P10408); assay: Assay to Identify E. coli SecA ATPase Inhibitors; type: functional; conditions: 30 µM
Chain of Protein translocase subunit SecA (Escherichia coli (strain K12)) (P10408 whole entry): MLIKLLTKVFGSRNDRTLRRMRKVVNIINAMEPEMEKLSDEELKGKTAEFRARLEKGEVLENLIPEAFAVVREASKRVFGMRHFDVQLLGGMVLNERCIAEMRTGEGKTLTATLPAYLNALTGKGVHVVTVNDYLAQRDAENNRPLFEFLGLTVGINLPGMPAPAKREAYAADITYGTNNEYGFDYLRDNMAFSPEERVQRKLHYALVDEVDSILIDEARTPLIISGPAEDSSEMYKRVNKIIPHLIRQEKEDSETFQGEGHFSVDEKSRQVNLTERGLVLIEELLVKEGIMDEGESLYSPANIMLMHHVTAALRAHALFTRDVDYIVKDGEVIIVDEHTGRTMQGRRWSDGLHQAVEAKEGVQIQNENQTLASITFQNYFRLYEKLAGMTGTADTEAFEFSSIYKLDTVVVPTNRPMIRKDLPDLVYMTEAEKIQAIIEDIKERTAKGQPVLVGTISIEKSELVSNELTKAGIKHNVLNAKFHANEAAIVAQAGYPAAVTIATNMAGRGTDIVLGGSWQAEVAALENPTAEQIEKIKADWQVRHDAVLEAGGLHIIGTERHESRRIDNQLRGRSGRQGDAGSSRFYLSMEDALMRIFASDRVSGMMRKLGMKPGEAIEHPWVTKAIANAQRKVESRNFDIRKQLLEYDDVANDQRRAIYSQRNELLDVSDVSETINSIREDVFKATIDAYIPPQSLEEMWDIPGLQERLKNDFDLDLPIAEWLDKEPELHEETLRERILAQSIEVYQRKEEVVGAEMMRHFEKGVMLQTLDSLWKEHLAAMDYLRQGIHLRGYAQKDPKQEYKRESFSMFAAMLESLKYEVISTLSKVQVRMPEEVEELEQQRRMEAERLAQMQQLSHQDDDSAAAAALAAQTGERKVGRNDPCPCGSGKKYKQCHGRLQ

[2] = molecular target: T1, Ubiquitin-activating enzyme e1, putative (Leishmania donovani (strain BPK282A1)) (UniProt E9BSI1); assay: Leishmania donovani Ubiquitin Activating Enzyme (LdE1); type: functional; conditions: 30 µM
T1 sequence (whole entry): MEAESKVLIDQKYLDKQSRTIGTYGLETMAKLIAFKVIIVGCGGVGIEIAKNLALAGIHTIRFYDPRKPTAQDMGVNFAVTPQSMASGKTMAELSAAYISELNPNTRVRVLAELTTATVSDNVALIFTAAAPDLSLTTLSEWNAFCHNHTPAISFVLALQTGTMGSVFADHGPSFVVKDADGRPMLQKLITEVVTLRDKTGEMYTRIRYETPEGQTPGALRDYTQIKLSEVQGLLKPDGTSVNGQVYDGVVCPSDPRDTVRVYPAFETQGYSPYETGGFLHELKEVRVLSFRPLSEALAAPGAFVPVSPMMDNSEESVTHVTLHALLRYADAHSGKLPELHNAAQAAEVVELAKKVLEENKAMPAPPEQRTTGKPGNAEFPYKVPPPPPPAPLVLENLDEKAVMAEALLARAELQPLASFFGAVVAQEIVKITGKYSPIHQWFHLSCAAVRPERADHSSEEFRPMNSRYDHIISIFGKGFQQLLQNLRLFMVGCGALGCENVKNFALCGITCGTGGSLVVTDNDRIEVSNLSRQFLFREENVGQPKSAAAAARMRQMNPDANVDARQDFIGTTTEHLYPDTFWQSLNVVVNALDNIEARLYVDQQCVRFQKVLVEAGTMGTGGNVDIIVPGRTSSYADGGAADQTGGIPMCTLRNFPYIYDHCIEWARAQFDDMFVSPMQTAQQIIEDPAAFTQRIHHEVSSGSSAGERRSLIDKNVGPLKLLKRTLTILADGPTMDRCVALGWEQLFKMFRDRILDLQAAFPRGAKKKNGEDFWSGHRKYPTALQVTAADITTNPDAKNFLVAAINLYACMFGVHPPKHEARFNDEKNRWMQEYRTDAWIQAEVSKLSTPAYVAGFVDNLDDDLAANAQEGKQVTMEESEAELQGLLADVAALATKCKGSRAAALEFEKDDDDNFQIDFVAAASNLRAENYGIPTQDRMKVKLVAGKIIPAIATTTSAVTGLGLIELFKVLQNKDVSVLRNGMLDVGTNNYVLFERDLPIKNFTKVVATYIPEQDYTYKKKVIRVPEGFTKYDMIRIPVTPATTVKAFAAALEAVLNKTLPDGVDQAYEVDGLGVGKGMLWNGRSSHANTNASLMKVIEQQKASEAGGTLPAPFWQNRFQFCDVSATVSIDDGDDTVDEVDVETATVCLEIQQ

[3] = molecular target: AMP-activated protein kinase, AMPK (Homo sapiens) (UniProt P54646+O43741+P54619+Q9UGJ0+Q9Y478+Q13131+Q9UGI9); assay: AMP-dependent Kinase enzyme assay. An in vitro enzyme assay that detects ADP turnover that is directly proportional to AMPK activity. This uses naive AMPK that is activated during the assay with MK-8722; type: functional; conditions: 30 µM
[4] = molecular target: Sialic acid-binding Ig-like lectin 9 (Homo sapiens) (UniProt Q9Y336); assay: Hs-Siglec9 ALPHAscreen SOP 20170721; conditions: 10 µM
Chain of Sialic acid-binding Ig-like lectin 9 (Homo sapiens) (Q9Y336 whole entry): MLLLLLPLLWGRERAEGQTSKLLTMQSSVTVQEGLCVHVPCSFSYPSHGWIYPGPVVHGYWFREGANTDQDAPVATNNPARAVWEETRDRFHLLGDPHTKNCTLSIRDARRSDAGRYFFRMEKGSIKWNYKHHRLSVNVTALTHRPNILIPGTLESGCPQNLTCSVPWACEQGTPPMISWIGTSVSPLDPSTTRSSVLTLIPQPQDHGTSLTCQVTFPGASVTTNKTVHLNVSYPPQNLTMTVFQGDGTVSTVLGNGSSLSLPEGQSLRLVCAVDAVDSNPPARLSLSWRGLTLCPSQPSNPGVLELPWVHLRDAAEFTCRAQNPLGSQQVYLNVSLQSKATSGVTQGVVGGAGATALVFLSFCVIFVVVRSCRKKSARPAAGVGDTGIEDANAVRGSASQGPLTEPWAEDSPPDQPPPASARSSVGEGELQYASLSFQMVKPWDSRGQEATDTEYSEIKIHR

Trypanosoma cruzi = assay: Trypanosoma cruzi phosphomannomutase and mannose-1-phosphate guanylyltransferase assay; type: functional; conditions: 10 µM
[5] = molecular target: T2, Arginase-2, mitochondrial (Homo sapiens) (UniProt P78540); assay: in vitro enzyme assay to detect the production of urea directly proportional to the activity of Arginase II; type: functional; conditions: 33.3 µM; further: in the data most compounds retested in dose-response had high values
T2 sequence (whole entry): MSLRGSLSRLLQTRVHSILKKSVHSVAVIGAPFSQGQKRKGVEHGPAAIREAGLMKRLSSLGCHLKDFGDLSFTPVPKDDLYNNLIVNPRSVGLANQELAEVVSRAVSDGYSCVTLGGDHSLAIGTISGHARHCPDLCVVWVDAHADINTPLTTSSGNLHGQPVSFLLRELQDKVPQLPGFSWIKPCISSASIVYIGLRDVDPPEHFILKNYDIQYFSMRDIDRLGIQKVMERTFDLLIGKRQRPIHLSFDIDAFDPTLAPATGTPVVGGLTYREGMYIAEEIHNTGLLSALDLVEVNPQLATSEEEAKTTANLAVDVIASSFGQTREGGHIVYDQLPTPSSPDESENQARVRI

[6] = molecular target: T3, Proteasome subunit beta (Trypanosoma cruzi) (UniProt O96673); assay: Trypanosoma cruzi proteasome chymotrypsin-like activity (TcProtChymo) assay.; further: in the data most compounds retested in dose-response had high values; type: functional; conditions: 9.37 µM
T3 sequence (whole entry): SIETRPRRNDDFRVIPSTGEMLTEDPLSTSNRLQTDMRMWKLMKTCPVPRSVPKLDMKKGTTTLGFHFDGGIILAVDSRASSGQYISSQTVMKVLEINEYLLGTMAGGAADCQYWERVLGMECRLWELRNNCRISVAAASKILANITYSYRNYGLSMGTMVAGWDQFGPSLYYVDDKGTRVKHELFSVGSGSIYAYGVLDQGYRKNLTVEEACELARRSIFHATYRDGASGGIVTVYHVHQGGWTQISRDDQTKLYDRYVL

Homo sapiens = species on record: Homo sapiens; assay: To identify inhibition of the IFN signalling (Jak-Stat) pathway via expression of an eGFP reporter gene under the control of an IFN-stimulated response element (ISRE) containing MxA promoter.; type: functional; conditions: 30 µM
[7] = molecular target: T4, Tyrosyl-tRNA synthetase, putative (Trypanosoma cruzi (strain CL Brener)) (UniProt Q4DSP6); assay: Trypanosoma cruzi tyrosyl tRNA synthetase (TcYRS) _High Tyrosine SOP; type: functional; conditions: 30 µM; further: in the data most compounds retested in dose-response had high values
T4 sequence (whole entry): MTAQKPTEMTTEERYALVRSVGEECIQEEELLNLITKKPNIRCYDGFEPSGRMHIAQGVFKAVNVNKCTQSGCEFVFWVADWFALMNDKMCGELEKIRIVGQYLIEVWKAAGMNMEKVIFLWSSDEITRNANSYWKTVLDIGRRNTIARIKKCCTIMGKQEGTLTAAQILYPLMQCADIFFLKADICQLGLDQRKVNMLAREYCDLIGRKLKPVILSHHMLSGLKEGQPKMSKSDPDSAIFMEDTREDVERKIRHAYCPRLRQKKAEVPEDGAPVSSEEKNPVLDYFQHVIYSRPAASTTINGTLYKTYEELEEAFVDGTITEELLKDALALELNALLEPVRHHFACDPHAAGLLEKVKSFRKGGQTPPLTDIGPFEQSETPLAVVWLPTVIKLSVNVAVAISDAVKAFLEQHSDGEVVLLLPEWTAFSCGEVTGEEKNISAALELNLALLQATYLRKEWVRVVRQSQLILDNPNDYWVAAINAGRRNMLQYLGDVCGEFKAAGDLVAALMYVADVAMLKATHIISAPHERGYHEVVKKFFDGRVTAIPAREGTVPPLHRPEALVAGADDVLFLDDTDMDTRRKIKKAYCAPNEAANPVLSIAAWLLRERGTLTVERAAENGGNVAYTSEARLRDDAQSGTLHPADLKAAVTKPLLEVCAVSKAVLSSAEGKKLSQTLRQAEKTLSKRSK

[8] = molecular target: T4, Tyrosyl-tRNA synthetase, putative (Trypanosoma cruzi (strain CL Brener)); assay: Trypanosoma cruzi tyrosyl tRNA synthetase (TcYRS) SOP; type: functional; conditions: 30 µM
[9] = molecular target: Chromo domain-containing protein 1 (Saccharomyces cerevisiae (strain ATCC 204508 / S288c) (Baker's yeast)) (UniProt P32657); assay: ScCHD-1 Enzyme Inhibition Assay; type: functional; conditions: 30 µM; further: in the data most compounds retested in dose-response had high values
Chain of Chromo domain-containing protein 1 (Saccharomyces cerevisiae (strain ATCC 204508 / S288c) (Baker's yeast)) (P32657 whole entry, the tested form may be a part): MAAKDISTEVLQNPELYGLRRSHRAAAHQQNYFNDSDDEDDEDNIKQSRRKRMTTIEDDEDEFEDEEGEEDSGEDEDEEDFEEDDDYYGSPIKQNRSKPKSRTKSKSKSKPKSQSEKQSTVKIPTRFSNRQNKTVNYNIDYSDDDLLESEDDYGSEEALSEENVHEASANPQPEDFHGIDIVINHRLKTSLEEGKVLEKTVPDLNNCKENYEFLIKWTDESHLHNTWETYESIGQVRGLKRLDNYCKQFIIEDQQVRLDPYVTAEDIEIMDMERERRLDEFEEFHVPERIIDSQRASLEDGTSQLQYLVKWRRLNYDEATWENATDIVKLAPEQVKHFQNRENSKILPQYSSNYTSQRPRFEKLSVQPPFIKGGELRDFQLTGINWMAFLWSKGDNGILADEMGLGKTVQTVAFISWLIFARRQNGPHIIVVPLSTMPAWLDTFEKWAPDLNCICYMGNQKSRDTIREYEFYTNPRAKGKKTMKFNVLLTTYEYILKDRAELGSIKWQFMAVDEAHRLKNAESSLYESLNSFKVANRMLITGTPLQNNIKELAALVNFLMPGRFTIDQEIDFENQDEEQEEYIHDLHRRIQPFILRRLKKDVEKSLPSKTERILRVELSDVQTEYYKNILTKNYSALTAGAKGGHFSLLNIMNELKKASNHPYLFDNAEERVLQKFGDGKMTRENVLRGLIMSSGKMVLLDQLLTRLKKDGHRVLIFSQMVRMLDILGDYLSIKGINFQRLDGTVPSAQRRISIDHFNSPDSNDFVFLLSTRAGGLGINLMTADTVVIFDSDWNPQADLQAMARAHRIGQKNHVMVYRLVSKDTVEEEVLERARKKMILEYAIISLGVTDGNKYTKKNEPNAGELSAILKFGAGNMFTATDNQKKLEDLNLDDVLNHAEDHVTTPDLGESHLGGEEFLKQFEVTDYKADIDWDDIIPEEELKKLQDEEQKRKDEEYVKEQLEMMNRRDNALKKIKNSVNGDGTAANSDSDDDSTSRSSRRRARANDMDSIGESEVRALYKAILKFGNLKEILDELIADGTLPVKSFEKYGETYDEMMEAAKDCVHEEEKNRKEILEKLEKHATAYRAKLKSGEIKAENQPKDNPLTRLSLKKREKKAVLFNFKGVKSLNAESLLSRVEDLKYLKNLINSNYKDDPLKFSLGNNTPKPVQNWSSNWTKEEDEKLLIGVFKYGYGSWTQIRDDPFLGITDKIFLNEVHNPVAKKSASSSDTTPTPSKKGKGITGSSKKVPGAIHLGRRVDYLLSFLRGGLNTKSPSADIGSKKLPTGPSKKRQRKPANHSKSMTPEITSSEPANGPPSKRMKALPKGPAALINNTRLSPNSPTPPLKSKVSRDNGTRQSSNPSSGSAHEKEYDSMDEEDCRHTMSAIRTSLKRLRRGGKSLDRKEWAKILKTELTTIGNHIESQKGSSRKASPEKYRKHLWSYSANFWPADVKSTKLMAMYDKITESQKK

Compound | Percent Effect [1] [%] | Percent Effect [2] [%] | Percent Effect [3] [%] | Percent Effect [4] [%] | Percent Effect (Trypanosoma cruzi) [%] | Percent Effect [5] [%] | Percent Effect [6] [%] | Percent Effect (Homo sapiens) [%] | Percent Effect [7] [%] | Percent Effect [8] [%] | Percent Effect [9] [%]
CCc1nc(NS(=O)(=O)c2ccc(C)cc2Cl)no1 | -5.01 | -2.67 | -2.5 | 11.5 | 4.19 | 1.56 | -1.57 | -10.5 | 2.73 | 6.17 | -1.19
O=C(c1ccc2c(c1)OCO2)N1CCC[C@]2(C[C@H](OCC3CC3)CO2)C1 | -3.85 | 13.3 | 10.8 | -11.4 | 0.197 | 2.56 | 5.37 | 6.01 | 8.51 | 14.1 | -8.25
O=C(C1CCCC1)N1CCN(Cc2nc(-c3ccco3)no2)CC1 | -5.54 | 13.5 | -5.37 | 16 | 3.99 | -1.29 | 3.23 | 19.1 | 4.95 | 15.8 | -4.84
CCn1cc(NC(=O)NCC(O)COc2cccc(F)c2)cn1 (stereo not given) | 2.07 | 13.2 | -3.12 | 0.363 | -7.14 | 1.92 | 6.68 | 13.5 | 2.45 | 17.1 | -8.89
CC(C)NC(=O)NCCCc1cc(N)n(-c2ccccc2)n1 | -2.64 | 5.48 | -7.43 | 15.8 | 5.09 | -6.82 | 24.8 | 14.3 | 5.38 | 17.5 | -8.17
CC(C)N(CC(N)=O)Cc1csc(Cc2ccccc2)n1 | -3.88 | 12.7 | 0.223 | -4.46 | -6.7 | 0 | 5.82 | 41.7 | -1.48 | 11.4 | -6.32
CCc1nc(C2CCCN2Cc2nc(CCOC)no2)no1 (stereo not given) | -3.77 | 10.4 | -0.579 | 7.16 | 6.59 | -5.52 | 3.49 | -6.27 | 3.23 | 11.1 | -7.19
Cc1ccccc1CSc1nc(N)cc(N2CC[C@@H](O)C2)n1 | -5.3 | 16.2 | -11.2 | 22.8 | 7.33 | -3.23 | 11.4 | 28.7 | 20.4 | 30.9 | -7.45
CCN1C[C@@H]2[C@@H](OC)CCN(S(=O)(=O)c3ccccc3)[C@@H]2C1 | -1.54 | 16 | 3.6 | -7.4 | -7.48 | 0.233 | 11.4 | -3.22 | 1.06 | 6.41 | -5.54
CC(c1ccc(F)c(F)c1)N1CCN(Cc2nccn2C)CC1 (stereo not given) | 0.457 | 20.8 | -8.62 | 5.23 | -7.68 | 5.69 | 8.62 | 40.9 | -5.83 | -2.44 | -9.27
CCCNC(=O)CN1CCC(C(=O)Nc2cnn(CC)c2)CC1 | -4.73 | 18.4 | -9.54 | -8.7 | -5.13 | 3.24 | 3.98 | 7.34 | 6.4 | 18.5 | -3.68
Cc1ccc(C(=O)N2CCCC(NC(=O)C(C)C)C2)c(O)c1 (stereo not given) | -4.49 | 16.2 | -12.8 | 11.8 | 3.87 | -4.41 | 11.9 | 6.82 | 8.37 | 25.9 | -10.5
COc1cccn(CC(=O)N(C)CCOc2cc(C)cc(C)c2)c1=O | -5.42 | 8.22 | -63.8 | 11.9 | 2.98 | -12.8 | 15.2 | -0.398 | -2.08 | 3.7 | -0.823
CN(C)C(=O)[C@H]1C[C@@H]2CN(S(=O)(=O)Cc3ccccc3)C[C@H]1O2 | -2.48 | 13.3 | 5.4 | -3.98 | -1.38 | 3.96 | 7.49 | -3.98 | 5.32 | 11.5 | -6.01
CN(C)S(=O)(=O)N1CCC(Oc2ccc(C#N)cn2)CC1 | -4.11 | 5.2 | 0.734 | 0.477 | 3.25 | -0.645 | 17.2 | 28 | 5.29 | 8.97 | -8.98
C[C@H]1C[C@@H]2CCN(C(=O)c3cccn3C)C[C@H]2O1 | -0.284 | 10.8 | 2.27 | -5.58 | -8.89 | 6.69 | 17.5 | 3.63 | -1.08 | 5.13 | -0.358
O=C1CCCN1Cc1ncn2c1CN(C(=O)c1cccc(F)c1)CCC2 | -0.833 | 16.2 | -2.98 | 12 | 3.42 | 20.6 | 13.3 | 17.8 | 8.6 | 16.1 | -12.8
Cc1ncsc1C(=O)NCCSCCCO | 1.26 | 16.2 | -5.95 | -2.14 | 1.02 | -1.29 | 15.4 | -0.639 | 4.95 | 15.8 | -4.16
CSc1ncccc1C(=O)NCc1ccc(CS(=O)(=O)NC(C)C)cc1 | -2.86 | 13.9 | 2.75 | -0.901 | -1.74 | 3.23 | 15.4 | 21.4 | 2.08 | 2.53 | -26.4
Cn1nc2c(cc1=O)CN(Cc1coc(-c3cccs3)n1)CC2 | 0.447 | 16.2 | -166 | 5.69 | 4.81 | 0.802 | -1.26 | -8.71 | -2.46 | 3.7 | -4.95
